13 compounds from PubChem BioAssay (EPA / NIEHS) can be followed below.

Experiment [1] in a line: BSK_3C_TissueFactor: BioMAP Diversity Plus: 3C Assay for Tissue Factor Biomarker Activity (AID 2282997). The note with it: BioMAP 3C HUVEC, tissue factor biomarker readout; actives raise or lower the signal. An outline of the steps: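 In this endothelial system, HUVEC are treated for 24 h and Tissue Factor is assessed by ELISA, normalised to DMSO.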
The nature of experiment [2]: BSK_3C_uPAR: BioMAP Diversity Plus: 3C Assay for Urokinase-type plasminogen activator receptor (uPAR) Biomarker Activity (AID 2282998). The note with it: BioMAP 3C HUVEC, uPAR biomarker ELISA; actives raise or lower the signal. An outline of the steps:
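Dose primary human umbilical vein endothelial cells, incubate 24 h, measure cell-surface uPAR by ELISA, then fit the signal in both directions against the DMSO negative control.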
A general note: An ELISA detects its analyte on a solid surface through an enzyme-linked reagent.

Experiment [3] can be described thus: BSK_4H_Eotaxin3: BioMAP Diversity Plus: 4H Assay for Eotaxin 3 Biomarker Activity (AID 2283000).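 On outcome: CCL26 protein level quantified by ELISA in parallel with SRB cytotoxicity check.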 Conditions: primary human endothelial cells (HUVEC); actives raise or lower the signal. A digest of the protocol:
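ELISA quantitation of CCL26 (Eotaxin-3) protein from chemically dosed human vascular endothelial cells at 24 h; increases and decreases both scored relative to DMSO-treated baseline.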

Read-out in experiment [4]: Interleukin-1 alpha (IL1a), IL1A (gene 3552)
Description: BSK_BE3C_IL1a: BioMAP Diversity Plus: BE3C Assay for Interleukin-1 alpha (IL1a) Biomarker Activity (AID 2283016). The note with it: primary human bronchial epithelial cells; actives raise or lower the signal. A digest of the protocol:
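ELISA read-out of IL-1a from human lung bronchial epithelial primary cells, 24 h post-dose. Gain or loss of signal fitted relative to DMSO negative control.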

Read-out in experiment [5]: Monocyte Chemoattractant Protein-1 (MCP1), CCL2 (gene 6347)
Description: BSK_3C_MCP1: BioMAP Diversity Plus: 3C Assay for Monocyte Chemoattractant Protein-1 (MCP1) Biomarker Activity (AID 2283017). The note with it: primary human endothelial cells (HUVEC); actives raise or lower the signal. An outline of the steps: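 Using human vascular primary endothelium, researchers measured MCP-1 by ELISA 24 h after treatment, with DMSO serving as negative control for bidirectional fitting.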

Read-out in experiment [6]: Interleukin-8 (IL8), CXCL8 (gene 3576)
In words: BSK_3C_IL8: BioMAP Diversity Plus: 3C Assay for Interleukin-8 (IL8) Biomarker Activity (AID 2283020). Conditions: primary human endothelial cells (HUVEC); actives raise or lower the signal. An outline of the steps:
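HUVEC, 3C stimulation; 24 h compound exposure; IL-8 read by ELISA; gain or loss of signal fitted relative to DMSO control.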

Read-out in experiment [7]: Monokine induced gamma interferon (MIG), CXCL9 (gene 4283)
Description: BSK_3C_MIG: BioMAP Diversity Plus: 3C Assay for Monokine induced gamma interferon (MIG) Biomarker Activity (AID 2283021).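 On AC50: MIG protein level measured by immunoassay in the treated endothelial cultures.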 The note with it: primary human endothelial cells (HUVEC); actives raise or lower the signal. A digest of the protocol:
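HUVEC, 3C system; 24 h chemical exposure; MIG by ELISA; bidirectional fit vs DMSO baseline.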

Experiment [8] can be described thus: ATG_ERE_CIS: Attagene CIS-FACTORIAL HepG2 Assay for Estrogen Response Element (ERE) (AID 2282940). Conditions: HepG2 ERE cis-reporter, Attagene RNA transcript; actives raise or lower the signal. A digest of the protocol:
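Cells used were human hepatoma HepG2, transfected with multiple reporter transcription units under cis-regulatory promoters. Reporter mRNA, read 24 h post-dosing via fluorescent RT-PCR products on capillary electrophoresis, was fitted bidirectionally relative to DMSO.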

Experiment [9] addresses Oxysterols receptor LXR-beta (Homo sapiens) (UniProt P55055). Description: ATG_LXRb_TRANS: Attagene TRANS-FACTORIAL HepG2 Assay for human Liver X Receptor beta (LXRb) (AID 2282981; active means hit-call score of the fitted dose curve at least 0.9, where 1 is the maximum). Conditions: HepG2 Attagene TRANS GAL4-LXRb reporter, mRNA. A digest of the protocol:
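Readout: fluorescent reporter mRNA fragments resolved by capillary electrophoresis after RT-PCR. System: transiently transfected human HepG2, exogenous LXRb-Gal4 chimera driving GAL4-UAS reporter, 24 h dosing. Activity fitted upward against DMSO baseline.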

Experiment [10] concerns the target human Thyroid Receptor alpha (THRa1), THRA (gene 7067) (UniProt P10827). In words: ATG_THRa1_TRANS: Attagene TRANS-FACTORIAL HepG2 Assay for human Thyroid Receptor alpha (THRa1) (AID 2283014; active means hit-call score of the fitted dose curve at least 0.9, where 1 is the maximum). A digest of the protocol:
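Measured here is mRNA from a GAL4-UAS reporter in transfected HepG2 cells carrying a Gal4-fused receptor, 24 h post-dose. DMSO served as negative control and baseline.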

The target of experiment [11] is Estrogen receptor beta (Homo sapiens) (UniProt Q92731). Description: OT_ER_ERbERb_0480: Odyssey Thera (OT) 8-hour HEK293T Protein-Complementation Assay for Estrogen Receptor-beta/-beta Homodimer (AID 2283357; active means hit-call score of the fitted dose curve at least 0.9, where 1 is the maximum). A digest of the protocol: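 Homodimerization of ER-beta LBD measured by protein-fragment complementation in HEK293T; 8 h dosing; fixed, Draq5 counterstain; fluorescence intensity gain over DMSO baseline, positive fitting direction; laser scanning cytometry.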
Estrogen receptor beta (Homo sapiens), sequence (Q92731 whole entry, looked up, the tested form may be a part): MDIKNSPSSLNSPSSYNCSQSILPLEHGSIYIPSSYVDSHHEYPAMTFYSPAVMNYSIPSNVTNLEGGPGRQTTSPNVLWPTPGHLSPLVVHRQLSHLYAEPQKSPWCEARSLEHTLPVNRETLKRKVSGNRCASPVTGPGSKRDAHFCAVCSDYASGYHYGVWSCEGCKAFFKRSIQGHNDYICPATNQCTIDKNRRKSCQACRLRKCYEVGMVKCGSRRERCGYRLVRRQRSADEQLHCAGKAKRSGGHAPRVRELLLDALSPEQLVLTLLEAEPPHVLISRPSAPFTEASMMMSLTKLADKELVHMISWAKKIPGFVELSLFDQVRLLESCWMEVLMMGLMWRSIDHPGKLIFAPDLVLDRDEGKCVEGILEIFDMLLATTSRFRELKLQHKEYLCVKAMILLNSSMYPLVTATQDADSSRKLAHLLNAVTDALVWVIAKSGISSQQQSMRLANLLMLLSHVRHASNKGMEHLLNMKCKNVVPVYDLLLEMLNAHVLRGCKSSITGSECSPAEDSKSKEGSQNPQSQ

For experiment [12] the target is unchanged. Description: OT_ER_ERbERb_1440: Odyssey Thera (OT) 24-hour HEK293T Protein-Complementation Assay for Estrogen Receptor-beta/-beta Homodimer (AID 2283380; active means hit-call score of the fitted dose curve at least 0.9, where 1 is the maximum;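 further: scored as signal increase over DMSO baseline for both agonists and antagonists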). An outline of the steps:
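HEK293T cells stably expressing ER beta LBD (aa 310-547) homodimer fragment-complementation reporter, dosed 24 h. Cells formaldehyde-fixed, Draq5-stained; gain in nuclear (agonist) or nuclear plus cytoplasmic (antagonist) fluorescence versus DMSO read by laser scanning cytometry.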

Experiment [13] concerns the target Retinoic acid receptor RXR-alpha (Homo sapiens) (UniProt P19793). In words: OT_NURR1_NURR1RXRa_0480: Odyssey Thera (OT) 8-hour HEK293T Protein Complementation Assay for Nurr1/retinoid X receptor (RXR) (AID 2283385; active means hit-call score of the fitted dose curve at least 0.9, where 1 is the maximum). An outline of the steps: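 Read-out: fluorescence from protein-fragment complementation between Nurr1 and RXRα in human HEK293T cells, 8 h after dosing. DMSO served as negative control; increased signal counted as activity.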

In experiment [14] the target is Peroxisome proliferator-activated receptor gamma (Homo sapiens) (UniProt P37231). Description: OT_PPARg_PPARgSRC1_0480: Odyssey Thera (OT) 8-hour Protein-Complementation Assay for Peroxisome Proliferator-activated Receptor Gamma / SRC-1 Co-activator (AID 2283387; active means hit-call score of the fitted dose curve at least 0.9, where 1 is the maximum;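 further: nuclear to cytoplasmic split Venus YFP fluorescence ratio reporting PPARg SRC-1 interaction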). An outline of the steps: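 HEK293T transiently transfected with PPARg and SRC-1 fused to Venus YFP fragments, compounds 8 h at 37C. Fixed, Draq5-stained cells imaged; nuclear/cytoplasmic 488 nm fluorescence ratio over at least 350 cells per image; gain fitted versus DMSO.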
Peroxisome proliferator-activated receptor gamma (Homo sapiens), sequence (P37231 whole entry, looked up, the tested form may be a part): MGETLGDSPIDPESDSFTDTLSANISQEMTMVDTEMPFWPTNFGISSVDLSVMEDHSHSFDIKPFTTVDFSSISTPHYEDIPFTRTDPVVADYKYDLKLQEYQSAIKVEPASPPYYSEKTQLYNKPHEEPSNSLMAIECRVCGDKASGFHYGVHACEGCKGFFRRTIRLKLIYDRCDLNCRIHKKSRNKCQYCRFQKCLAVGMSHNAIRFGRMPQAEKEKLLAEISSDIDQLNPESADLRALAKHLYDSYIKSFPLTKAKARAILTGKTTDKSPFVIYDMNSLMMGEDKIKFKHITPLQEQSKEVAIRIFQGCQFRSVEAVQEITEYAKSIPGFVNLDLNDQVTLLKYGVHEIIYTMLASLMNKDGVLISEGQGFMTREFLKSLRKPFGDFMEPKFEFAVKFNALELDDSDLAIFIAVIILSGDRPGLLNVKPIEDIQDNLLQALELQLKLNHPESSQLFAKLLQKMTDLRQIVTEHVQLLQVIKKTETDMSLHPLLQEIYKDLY

Experiment [15] has the same target. In words: OT_PPARg_PPARgSRC1_1440: Odyssey Thera (OT) 24-hour Protein-Complementation Assay for Peroxisome Proliferator-activated Receptor Gamma/ SRC-1 Co-activator (AID 2283388; active means hit-call score of the fitted dose curve at least 0.9, where 1 is the maximum). A digest of the protocol:
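Cells carrying the PPARg/SRC-1 fragment-complementation reporter receive compound for 24 hours, are fixed and counterstained with Draq5, then imaged. Increased nuclear relative to cytoplasmic YFP fluorescence above DMSO baseline indicates binding activity.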

Experiment [16] in a line: ACEA_AR_agonist_AUC_viability: ACEA Biosciences xCELLigence Real-Time Cell Analysis on Androgen Receptor Agonism for Viability (AID 2283775; active means hit-call score of the fitted dose curve at least 0.9, where 1 is the maximum). A digest of the protocol: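 Viability endpoint from xCELLigence impedance in 22Rv1 prostate cells at 80 h. Eight-point series, 100 uM maximum final.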
The target in experiment [17] is Retinoic acid receptor RXR-alpha (Homo sapiens) (UniProt P19793). In words: OT_NURR1_NURR1RXRa_1440: Odyssey Thera (OT) 24-hour HEK293T Protein Complementation Assay for Nurr1/retinoid X receptor (RXR) (AID 2283386; active means hit-call score of the fitted dose curve at least 0.9, where 1 is the maximum). A digest of the protocol:
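Fluorescence PCA read-out; HEK293T; 24 h post-dose; bait/prey fused to reporter fragments; gain-of-signal fit vs DMSO negative control.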

Experiment [18] in a line: ACEA_AR_antagonist_AUC_viability: ACEA Biosciences xCELLigence Real-Time Cell Analysis on Androgen Receptor Antagonism for Viability (AID 2283776; active means hit-call score of the fitted dose curve at least 0.9, where 1 is the maximum;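 further: area under impedance growth curve at 80 h after dosing as viability; hits lower the growth signal relative to DMSO meaning cytotoxicity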). An outline of the steps: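 22Rv1 human prostate cancer cells were seeded on electrode plates, monitored overnight, then exposed to eight 1:4 dilutions from 100 uM final. Impedance-based growth kinetics at 80 h gave an AUC viability endpoint normalized to DMSO.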

For experiment [19], the target named is Bile acid receptor (Homo sapiens) (UniProt Q96RI1). In words: ATG_FXR_TRANS: Attagene TRANS-FACTORIAL HepG2 Assay for Farnesoid X Receptor (FXR) (AID 2282979; active means hit-call score of the fitted dose curve at least 0.9, where 1 is the maximum;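 further: hits raise reporter mRNA above DMSO so AC50 marks FXR activation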). Conditions: HepG2 Attagene TRANS FXR-GAL4 reporter transcription. An outline of the steps:
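After 24 h chemical treatment of transfected HepG2 cells, GAL4-UAS reporter transcripts driven by an exogenous FXR-GAL4 fusion were measured by RT-PCR and capillary electrophoresis. Increases over DMSO were fitted.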

Experiment [20] can be described thus: ATG_GAL4_TRANS: Attagene TRANS-FACTORIAL HepG2 Assay for GAL4 (Internal Marker) (AID 2282976; active means hit-call score of the fitted dose curve at least 0.9, where 1 is the maximum). The note with it: HepG2 Attagene TRANS GAL4 internal marker reporter. A digest of the protocol:
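Liver HepG2 line bearing multiplexed GAL4-UAS reporter constructs; 24 h chemical treatment. Transcripts were quantified as fluorescent fragments on capillary electrophoresis after RT-PCR and HpaI cut, with activity fitted upward from DMSO.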

Results filed as inconclusive are left out. A structure can be active in one record and inactive in another. Active and inactive are the calls of the source. How the source made its calls, unless noted: active means hit-call score of the fitted dose curve at least 0.9, where 1 is the maximum; inactive means score below 0.9.

Retinoic acid receptor RXR-alpha (Homo sapiens), sequence (P19793 whole entry, looked up, the tested form may be a part): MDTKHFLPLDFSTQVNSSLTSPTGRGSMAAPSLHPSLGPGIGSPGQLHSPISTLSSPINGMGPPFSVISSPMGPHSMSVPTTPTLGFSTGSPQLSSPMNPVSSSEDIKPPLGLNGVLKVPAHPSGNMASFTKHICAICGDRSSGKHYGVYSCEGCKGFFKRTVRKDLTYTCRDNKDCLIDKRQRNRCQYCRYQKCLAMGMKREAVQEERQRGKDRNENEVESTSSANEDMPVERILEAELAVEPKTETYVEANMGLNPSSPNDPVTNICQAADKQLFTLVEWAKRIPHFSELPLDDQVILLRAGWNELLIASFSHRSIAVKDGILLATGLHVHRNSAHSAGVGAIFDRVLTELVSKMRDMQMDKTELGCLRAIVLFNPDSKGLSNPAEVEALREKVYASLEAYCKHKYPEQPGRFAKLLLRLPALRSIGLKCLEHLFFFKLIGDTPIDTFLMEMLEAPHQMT
Bile acid receptor (Homo sapiens), sequence (Q96RI1 whole entry, looked up, the tested form may be a part): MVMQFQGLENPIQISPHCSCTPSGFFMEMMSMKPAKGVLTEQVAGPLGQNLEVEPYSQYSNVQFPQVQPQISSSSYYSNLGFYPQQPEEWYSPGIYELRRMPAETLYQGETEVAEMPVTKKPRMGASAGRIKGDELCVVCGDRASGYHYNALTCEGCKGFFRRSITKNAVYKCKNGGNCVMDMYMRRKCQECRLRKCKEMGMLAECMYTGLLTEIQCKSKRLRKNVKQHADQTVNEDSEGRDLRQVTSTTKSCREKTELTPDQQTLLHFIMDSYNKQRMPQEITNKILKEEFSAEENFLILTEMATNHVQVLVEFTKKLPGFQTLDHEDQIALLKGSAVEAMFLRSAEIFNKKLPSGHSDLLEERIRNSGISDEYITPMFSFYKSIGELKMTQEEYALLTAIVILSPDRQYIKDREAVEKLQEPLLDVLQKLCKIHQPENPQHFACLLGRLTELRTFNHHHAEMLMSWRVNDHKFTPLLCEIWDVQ
human Thyroid Receptor alpha (THRa1), THRA (gene 7067), sequence (P10827 whole entry, looked up, the tested form may be a part): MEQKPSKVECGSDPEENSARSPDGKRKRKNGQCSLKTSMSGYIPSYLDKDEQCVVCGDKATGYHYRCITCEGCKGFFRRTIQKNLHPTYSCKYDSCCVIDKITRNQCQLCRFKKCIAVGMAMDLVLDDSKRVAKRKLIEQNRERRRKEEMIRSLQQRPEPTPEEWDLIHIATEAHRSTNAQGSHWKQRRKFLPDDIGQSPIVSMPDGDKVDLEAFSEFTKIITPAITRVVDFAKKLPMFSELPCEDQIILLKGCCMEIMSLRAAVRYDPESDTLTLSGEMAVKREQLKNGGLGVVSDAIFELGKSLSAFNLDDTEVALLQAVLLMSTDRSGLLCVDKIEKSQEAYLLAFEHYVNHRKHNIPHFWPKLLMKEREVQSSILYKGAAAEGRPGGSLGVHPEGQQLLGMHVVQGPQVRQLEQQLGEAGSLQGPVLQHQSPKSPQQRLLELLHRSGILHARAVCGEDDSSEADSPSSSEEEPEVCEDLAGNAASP
Oxysterols receptor LXR-beta (Homo sapiens), sequence (P55055 whole entry, looked up, the tested form may be a part): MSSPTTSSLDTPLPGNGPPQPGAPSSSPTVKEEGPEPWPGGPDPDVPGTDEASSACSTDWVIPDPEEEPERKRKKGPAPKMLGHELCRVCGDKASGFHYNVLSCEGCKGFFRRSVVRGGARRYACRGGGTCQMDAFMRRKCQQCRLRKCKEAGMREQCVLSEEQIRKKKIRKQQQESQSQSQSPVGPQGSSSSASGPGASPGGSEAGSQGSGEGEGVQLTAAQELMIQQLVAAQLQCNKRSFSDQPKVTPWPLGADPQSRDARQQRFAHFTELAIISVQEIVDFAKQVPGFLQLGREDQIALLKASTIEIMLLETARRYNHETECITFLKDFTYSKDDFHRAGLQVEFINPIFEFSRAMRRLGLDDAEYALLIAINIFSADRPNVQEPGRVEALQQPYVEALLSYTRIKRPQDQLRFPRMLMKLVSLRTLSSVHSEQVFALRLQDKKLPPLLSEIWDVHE

With `O=P1(NCCCl)OCCCN1CCCl` (configuration not stated), the result in experiment [1], in experiment [2], in experiment [3], in experiment [4], in experiment [5] and in experiment [6] was inactive. Further, the result in experiment [7] was inactive.
For the compound `C=Cc1cccc(CCl)c1`, the result in experiment [8] was inactive.
With `CCOP(=O)(OCC)OCC`, the compound was called inactive in experiment [9], in experiment [10], in experiment [11], in experiment [12], in experiment [13] and in experiment [14]. For the same compound, the compound was called inactive in experiment [15] and in [16].
As for `CC(C)(O)C#N`, the compound was called inactive in [11], in [12], in experiment [13], in experiment [17], in [14] and in experiment [15]. The call in experiment [16] and in [18] was inactive.
For `CC(C)CCCCCCCOC(=O)c1ccccc1C(=O)OCCCCCCCC(C)C`, the compound was called inactive in experiment [19], in experiment [1], in [2], in [3], in [10] and in experiment [4]. The result in experiment [5], in experiment [6] and in experiment [7] was inactive.
As for `Oc1cc(Cl)ccc1Cl`, the result in experiment [1], in experiment [2], in experiment [3], in experiment [4], in experiment [5] and in experiment [6] was inactive. The outcome in experiment [7], in [17], in experiment [14], in experiment [15] and in experiment [18] was inactive.
Take `C=CC(=O)OC`: the result in [19], in [9] and in [10] was inactive.
What is called AC50 is the concentration at which the activity in the assay is half-maximal. As to `O=C1C=CC(=O)C=C1`, the compound was classed as inactive in [9], in [1], in experiment [2], in [10], in experiment [4] and in [5]. The outcome in experiment [6] and in [7] was inactive. The AC50 in experiment [1] was 33.2 µM (active); in experiment [2], 12.8 µM (active); in experiment [3], 20 µM (active); in experiment [4], 33 µM (active); in experiment [5], 20 µM (active); in experiment [6], 32.9 µM (active). Also, the AC50 in [7] was 35.6 µM (active).
As for `C[N+](C)(C)CC(=O)O`, the compound was classed as inactive in experiment [8].
For the compound `CN1C[C@H](C(=O)N[C@]2(C)O[C@@]3(O)[C@@H]4CCCN4C(=O)[C@H](Cc4ccccc4)N3C2=O)C=C2c3cccc4[nH]cc(c34)C[C@H]21`, the outcome in experiment [8], in [20] and in experiment [19] was inactive.
With `C=C(Cl)CCl`, the compound was classed as inactive in experiment [8], in experiment [20] and in [10].
On to `CCOC(=O)N(C)N=O`, for which the compound was called inactive in experiment [10].
Regarding `O=[N+]([O-])c1ccc(Cl)cc1`, the compound was called inactive in [9], in experiment [1], in experiment [2], in experiment [3], in [4] and in [5]. The result in experiment [6], in experiment [7], in experiment [11], in experiment [12], in [17] and in experiment [16] was inactive.
